Article PMC4336329 (PLoS ONE, 2015)
The campaign covered roughly 310,000 compounds. About 2,200 (0.71%) showed an effect of 50% or more. The effect is printed as a negative number. The list comes from a sample in which strong results are over-represented; it also holds similar structures and randomly drawn compounds.

target: human ether-à-go-go-related gene (hERG) potassium channel (human, UniProt Q12809); assay: primary screen, population patch clamp on CHO cells stably expressing hERG; higher = less effect of the substance
Method: Briefly, Chinese hamster ovary (CHO) cells stably expressing the hERG channel were dislodged from tissue culture flasks and dispensed into PPC plates. […] During the recording, background leak currents were estimated by a 100 ms step to -80 mV from an initial holding potential of -70 mV and subtracted from the subsequent current measurement. The campaign was conducted in two phases using slight differences in recording protocol. In the first phase, the initial voltage pulse used a 100 ms step to -30 mV from a holding potential of -70 mV, a 2 s conditioning step to +25 mV, and a 2 s test step to -30 mV. During the second phase of the screen, the potential during the conditioning step was raised to +45 mV. In both phases of the campaign, a secondary voltage pulse was applied using the same parameters as the second phase initial pulse. The initial and secondary pulses were applied in the absence of compound, and upon application of 1 μM and 10 μM test concentrations. Small molecule effects on hERG current density were quantified by […].

human ether-à-go-go-related gene (hERG) potassium channel, sequence (Q12809 whole entry, looked up): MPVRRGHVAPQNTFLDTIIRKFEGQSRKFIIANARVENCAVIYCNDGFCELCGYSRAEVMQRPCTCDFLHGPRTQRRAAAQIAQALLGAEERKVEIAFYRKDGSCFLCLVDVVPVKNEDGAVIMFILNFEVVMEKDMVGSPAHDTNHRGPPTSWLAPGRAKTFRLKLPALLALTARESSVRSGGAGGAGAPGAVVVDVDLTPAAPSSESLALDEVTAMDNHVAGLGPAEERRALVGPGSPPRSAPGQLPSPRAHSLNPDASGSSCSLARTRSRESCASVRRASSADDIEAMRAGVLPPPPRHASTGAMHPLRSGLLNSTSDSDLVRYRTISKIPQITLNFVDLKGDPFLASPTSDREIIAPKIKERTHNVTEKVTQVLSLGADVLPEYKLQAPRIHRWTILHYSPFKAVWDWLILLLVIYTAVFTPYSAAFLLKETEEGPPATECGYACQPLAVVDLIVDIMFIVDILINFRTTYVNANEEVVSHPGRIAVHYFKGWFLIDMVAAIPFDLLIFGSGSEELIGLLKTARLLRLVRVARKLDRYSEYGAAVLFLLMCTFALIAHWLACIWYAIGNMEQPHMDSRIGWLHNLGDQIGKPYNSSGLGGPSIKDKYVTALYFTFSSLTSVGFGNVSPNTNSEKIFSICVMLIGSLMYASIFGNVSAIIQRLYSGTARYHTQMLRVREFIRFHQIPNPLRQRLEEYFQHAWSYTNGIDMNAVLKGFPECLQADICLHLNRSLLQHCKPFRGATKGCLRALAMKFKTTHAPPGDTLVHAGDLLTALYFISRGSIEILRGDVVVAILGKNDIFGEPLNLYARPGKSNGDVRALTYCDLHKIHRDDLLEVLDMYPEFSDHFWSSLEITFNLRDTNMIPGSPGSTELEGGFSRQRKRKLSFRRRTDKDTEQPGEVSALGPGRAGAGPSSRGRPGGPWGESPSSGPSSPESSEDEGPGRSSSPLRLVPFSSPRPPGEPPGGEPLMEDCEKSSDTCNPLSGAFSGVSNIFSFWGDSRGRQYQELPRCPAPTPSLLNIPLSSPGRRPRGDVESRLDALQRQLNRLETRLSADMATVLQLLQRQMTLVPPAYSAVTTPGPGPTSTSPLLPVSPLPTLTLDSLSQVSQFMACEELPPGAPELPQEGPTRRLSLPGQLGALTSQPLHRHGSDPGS

Going from `Cc1ccc(NC(=O)COC(=O)Cn2cnc3c2c(=O)n(C)c(=O)n3C)c(Cl)c1` to `CCCCCn1c(SCC(=O)OCC)nc2cc(C(=O)NCc3ccco3)ccc2c1=O`, the “hERG current change (%, negative = inhibition) at 1uM” value falls from 13.3% to 12.8%.

Going from `Cc1ccc(C(=O)COC(=O)C2C3C=CC(C3)C2C(=O)OCC(=O)c2ccc(C)c(C)c2)cc1C` (centres unmarked) to `CCOc1ccc(C(=O)COC(C)=O)cc1`, the “hERG current change (%, negative = inhibition) at 1uM” value falls from 11.2% to 9.74%.

Going from `O=C(NCCC1CCCCN1S(=O)(=O)c1ccc(F)cc1)C(=O)Nc1ccccc1` (centres unmarked) to `O=c1[nH]c(C2CCCN(S(=O)(=O)c3ccc(F)cc3)C2)nc2c1nnn2Cc1ccccc1` (centres unmarked), the “hERG current change (%, negative = inhibition) at 1uM” value rises from 7.03% to 7.82%.

Compared with `NC(=O)COC(=O)c1ccc(Oc2ccccc2)cc1`, `O=C(Oc1ccc2ccc(=O)oc2c1)c1ccccc1` is higher in “hERG current change (%, negative = inhibition) at 1uM” value: 4.12% for the first, 9.28% for the second.

Going from `COC(=O)c1ccc(N2CCOCC2)c(NC(=O)c2cccs2)c1` to `O=C(Nc1cc(C(=O)N2CCOCC2)ccc1N1CCCC1)c1cccs1`, the “hERG current change (%, negative = inhibition) at 1uM” value falls from 0.514% to -78.2%.

First: O=C(Nc1cc(C(=O)N2CCCC2)ccc1N1CCCC1)c1ccccc1F
Second: O=C(Nc1cc(C(=O)N2CCCC2)ccc1N1CCCC1)c1ccccc1
The “hERG current change (%, negative = inhibition) at 1uM” value of the first is higher: -82.8% for the first, -83.5% for the second.

Going from `O=C(Nc1cc(C(=O)N2CCCC2)ccc1N1CCCC1)C1CC1` to `CNC(=S)Nc1cc(C(=O)N2CCCC2)ccc1N1CCCC1`, the “hERG current change (%, negative = inhibition) at 1uM” value rises from -1.85% to 2.01%.

Going from `O=C(Nc1ccc(C(=O)N2CCOCC2)cc1)c1cccs1` to `O=C(Nc1ccccc1C(=O)N1CCCC1)c1ccc(Cl)cc1Cl`, the “hERG current change (%, negative = inhibition) at 1uM” value falls from 20.3% to 10.3%.

Compared with `O=C(Nc1ccccc1C(=O)N1CCCCC1)c1ccc(Cl)cc1Cl`, `O=C(Nc1ccccc1C(=O)N1CCCCCC1)c1ccccc1Cl` is higher in “hERG current change (%, negative = inhibition) at 1uM” value: -79.6% for the first, 13.6% for the second.

Compared with `O=C(Nc1ccccc1N1CCCCC1)c1ccccc1F`, `O=C(Nc1ccccc1N1CCCC1)c1ccccc1F` is higher in “hERG current change (%, negative = inhibition) at 1uM” value: -5.76% for the first, 6.48% for the second.

First: Cc1nnsc1C(=O)N1CCN(c2ccc(C#N)cn2)CC1
Second: O=C(CN1C(=O)CSC1=O)N1CCCC(Nc2ccc(F)cc2)C1 (centres unmarked)
The “hERG current change (%, negative = inhibition) at 1uM” value of the first is lower: 3.48% for the first, 11.5% for the second.

Going from `CCOc1cccc(/C=N/N2C(C)CCCC2C)c1O` (centres unmarked) to `Cc1cccc(-c2ncc(CN3CCN(C4CCCC4)C(CCO)C3)cn2)c1` (centres unmarked), the “hERG current change (%, negative = inhibition) at 1uM” value falls from 2.07% to -15.1%.

Compared with `CCCCCCOc1ccc(CN2CCN(C)CC2)cc1`, `CCCCCCCN1CCC(=O)N([C@H](CO)Cc2ccccc2)CC1` is lower in “hERG current change (%, negative = inhibition) at 1uM” value: -0.56% for the first, -77.2% for the second.

Compared with `CC(=O)/C=C\c1ccccc1OC(=O)c1cc2ccccc2oc1=O`, `CNS(=O)(=O)c1cccc(C(=O)OCC(=O)c2cc3ccccc3o2)c1` is higher in “hERG current change (%, negative = inhibition) at 1uM” value: 16.3% for the first, 21% for the second.

Going from `CCOC(=O)c1cc2cc(OCc3ccccc3)ccc2nc1C` to `O=C(Oc1ccc2ccccc2c1)c1ccco1`, the “hERG current change (%, negative = inhibition) at 1uM” value falls from 8.83% to -0.657%.

First: CC(C)c1csc(CN2CCC(N3CCC(C(=O)NCC4CCCO4)CC3)CC2)n1 (centres unmarked)
Second: O=C(NCC1CCCO1)c1ccc2c(=O)n(CC3CCCO3)c(SCC(=O)N3CCCC3)nc2c1 (centres unmarked)
The “hERG current change (%, negative = inhibition) at 1uM” value of the first is higher: 9.96% for the first, 5.44% for the second.

Going from `O=C(Oc1ccc2ccc(=O)oc2c1)c1ccco1` to `O=C(Oc1coc(CSc2ncccn2)cc1=O)c1ccc(Br)o1`, the “hERG current change (%, negative = inhibition) at 1uM” value rises from -53.7% to 11.6%.

First: CC1(c2nnc(-c3ccncc3)o2)CC(c2cccc(Cl)c2)=NO1 (centres unmarked)
Second: Clc1ccccc1C1=Nn2c(nnc2-c2ccco2)SC1
The “hERG current change (%, negative = inhibition) at 1uM” value of the first is higher: 13.4% for the first, 4.48% for the second.

Compared with `CCc1ccc(NC(=O)CSCCN2C(=O)c3ccccc3C2=O)cc1`, `O=C(CSc1ccc(F)cc1)Nc1ccc(Br)cc1` is higher in “hERG current change (%, negative = inhibition) at 1uM” value: -8.99% for the first, 13.9% for the second.

First: COc1ccc(OC)c(C2C(C#N)=C(N)Oc3c2c(C)nn3-c2cccc(Cl)c2)c1 (centres unmarked)
Second: COc1ccc(C2CC(c3ccccc3)=NN2C(=O)c2ccc(Cl)c([N+](=O)[O-])c2)cc1 (centres unmarked)
The “hERG current change (%, negative = inhibition) at 1uM” value of the first is lower: 7.28% for the first, 9.38% for the second.

Going from `COCCCn1c(SCC(=O)Nc2cccc(C)n2)nnc1-c1ccco1` to `CCCCn1c(SCC(=O)Nc2cccc(C)n2)nnc1-c1ccco1`, the “hERG current change (%, negative = inhibition) at 1uM” value falls from -20.6% to -78%.

Compared with `CCn1c(SCC(=O)Nc2cccc(C)n2)nnc1-c1ccco1`, `C=CCn1c(SCC(=O)OCC)nc2cc(C(=O)NCc3ccco3)ccc2c1=O` is lower in “hERG current change (%, negative = inhibition) at 1uM” value: 0.773% for the first, -9.92% for the second.

Going from `COc1ncnc2c1oc1nc(CC(C)C)c3c(c12)CC(C)(C)OC3` to `CCOC(=O)CSc1nc2cc(C(=O)NCC3CCCO3)ccc2c(=O)n1Cc1ccco1` (centres unmarked), the “hERG current change (%, negative = inhibition) at 1uM” value falls from -10.6% to -18.2%.

Compared with `CCOC(=O)/C(C(C)=O)=C1\OC(=O)c2ccccc21`, `COc1ccccc1/C=C(/C(=O)OCC(=O)Nc1ccc(N(C)C)cc1)c1ccccc1` is higher in “hERG current change (%, negative = inhibition) at 1uM” value: 8.9% for the first, 9.09% for the second.

Compared with `COc1ccc(CNC(=O)CSc2n[nH]c(N)n2)cc1`, `COc1ccc(CNC(=O)CSc2n[nH]c(N)n2)cc1OC` is lower in “hERG current change (%, negative = inhibition) at 1uM” value: 14.9% for the first, -73.4% for the second.

Going from `COc1ccc(CCNC(=O)CSc2n[nH]c(N)n2)cc1OC` to `CCOc1ccc2nc(NCCO)[nH]c2c1`, the “hERG current change (%, negative = inhibition) at 1uM” value falls from 18.1% to 10.9%.

First: O=C(O)C1Nc2ccc(C(F)(F)F)cc2C2OCCC12 (centres unmarked)
Second: CN(CC(=O)Nc1ccc(Cl)c(C(F)(F)F)c1)C(=O)c1cn2ccccc2n1
The “hERG current change (%, negative = inhibition) at 1uM” value of the first is higher: 10.7% for the first, 5.27% for the second.

Compared with `O=C(NCC1CCCO1)c1ccc2c(=O)n(Cc3ccco3)c(SCC(=O)N3CCCC3)nc2c1` (centres unmarked), `O=C(NCc1ccco1)c1ccc2c(=O)n(Cc3ccco3)c(SCC(=O)N3CCCC3)nc2c1` is lower in “hERG current change (%, negative = inhibition) at 1uM” value: -54% for the first, -66.9% for the second.

First: CCN(C(=O)CSc1nnnn1-c1ccccc1)c1c(N)n(Cc2ccccc2)c(=O)[nH]c1=O
Second: Cc1cccc(N2C(=O)NC(=O)/C(=C\c3cnn(-c4ccccc4)c3)C2=O)c1
The “hERG current change (%, negative = inhibition) at 1uM” value of the first is higher: 15.9% for the first, 12.6% for the second.

Going from `Cc1ccc(S(=O)(=O)NCCC(=O)NC2CCCC2)cc1` to `COc1ccc(S(=O)(=O)Nc2ccc(-c3ccc(N4CCCC4)nn3)cc2)cc1C`, the “hERG current change (%, negative = inhibition) at 1uM” value rises from 1.28% to 11.6%.

First: CCCN1CCC(=O)N([C@H](CO)Cc2ccccc2)CC1
Second: CCCN1CCC(=O)N([C@H](CSc2ccccc2)Cc2ccccc2)CC1
The “hERG current change (%, negative = inhibition) at 1uM” value of the first is higher: 6.98% for the first, -48.9% for the second.

Going from `CC(C)C[C@@H](COc1ccccc1)N1CCN(Cc2ccccc2)CCC1=O` to `CC(C)C[C@@H](COc1ccccc1)N1CCN(CCc2ccccc2)CCC1=O`, the “hERG current change (%, negative = inhibition) at 1uM” value falls from -4.6% to -61.7%.

Compared with `CC(C)CN1CCC(=O)N([C@H](COc2ccccc2)Cc2ccccc2)CC1`, `CCCN1CCC(=O)N([C@H](COc2ccccc2)Cc2ccccc2)CC1` is lower in “hERG current change (%, negative = inhibition) at 1uM” value: -29.8% for the first, -52.4% for the second.

Compared with `COc1ccc(SC[C@H](Cc2ccccc2)N2CCN(CCc3ccccc3)CCC2=O)cc1`, `COc1ccc(SC[C@H](CC(C)C)N2CCN(CCc3ccccc3)CCC2=O)cc1` is lower in “hERG current change (%, negative = inhibition) at 1uM” value: -43.2% for the first, -51.6% for the second.

Going from `CC(C)C[C@@H](CSc1ccc(Br)cc1)N1CCN(CCc2ccccc2)CCC1=O` to `CCCN1CCC(=O)N([C@H](COc2ccccc2)CC(C)C)CC1`, the “hERG current change (%, negative = inhibition) at 1uM” value falls from -28.9% to -48.1%.

First: O=C1CCN(CCCc2ccccc2)CCN1[C@H](CO)Cc1ccccc1
Second: O=C1CCN(CCc2ccccc2)CCN1[C@H](COc1ccccc1)Cc1ccccc1
The “hERG current change (%, negative = inhibition) at 1uM” value of the first is higher: -12% for the first, -60.4% for the second.

First: Cc1cc(C)n(CCN(C)C(=O)C2CCC(=O)N(CCN3CCOCC3)C2)n1 (centres unmarked)
Second: OCCC1CN(Cc2cnc(-c3ccc(Cl)cc3)nc2)CCN1C1CCCC1 (centres unmarked)
The “hERG current change (%, negative = inhibition) at 1uM” value of the first is higher: 16.1% for the first, -62% for the second.

Compared with `O=C(N/N=C/c1cc(Br)c(O)c(Br)c1)c1cccnc1`, `COc1ccccc1C(=O)N/N=C/c1cnc2ccccc2n1` is lower in “hERG current change (%, negative = inhibition) at 1uM” value: 18.5% for the first, 6.27% for the second.

First: CN1CCC(=O)N([C@H](COc2ccccc2)Cc2ccccc2)CC1
Second: O=C1CCN(Cc2ccccc2)CCN1[C@H](COc1ccccc1)Cc1ccccc1
The “hERG current change (%, negative = inhibition) at 1uM” value of the first is lower: -8.2% for the first, -7.61% for the second.

Going from `CC(C)CCN1CCN(CCCc2ccccc2)CC1CCO` (centres unmarked) to `CC(C)CCN1CCN(CC#Cc2ccccc2)CC1CCO` (centres unmarked), the “hERG current change (%, negative = inhibition) at 1uM” value rises from -1.8% to 4.3%.

Going from `OCCC1CN(CC#Cc2ccccc2)CCN1C1CCCC1` (centres unmarked) to `OCCC1CN(C/C(Cl)=C/c2ccccc2)CCN1C1CCCC1` (centres unmarked), the “hERG current change (%, negative = inhibition) at 1uM” value falls from -7.79% to -43.4%.

Compared with `OCCC1CN(CC(c2ccccc2)c2ccccc2)CCN1C1CCCC1` (centres unmarked), `CC(C)CCN1CCN(CC(c2ccccc2)c2ccccc2)CC1CCO` (centres unmarked) is lower in “hERG current change (%, negative = inhibition) at 1uM” value: -74.5% for the first, -81.9% for the second.

First: OCCC1CN(Cc2cnc(-c3ccc(Cl)cc3)nc2)CCN1C1CCCCC1 (centres unmarked)
Second: CC(Oc1ccc(Cl)cc1Cl)c1ccnc(N)n1 (centres unmarked)
The “hERG current change (%, negative = inhibition) at 1uM” value of the first is lower: -31.1% for the first, 16.2% for the second.

Compared with `CC(=O)N1C[C@H](O)C[C@H]1C(=O)O`, `Cc1ccc(C)c(NC(=O)Cn2nc(-c3ccccc3)nc2-c2ccccc2)c1` is higher in “hERG current change (%, negative = inhibition) at 1uM” value: -19% for the first, 16.6% for the second.

`O=C(COc1ccccc1)NNc1c2ccccc2nc2ccccc12` was tested, and the “hERG current change (%, negative = inhibition) at 1uM” value was 4.4%.
